# Reference: PubChem BioAssay (Tox21)
# Results filed as inconclusive are left out. Entries that show only a call come without a potency. Active and inactive are the calls of the source. Unless noted, calls come from the whole dose curve; as a rule, active = well fitted curve in the direction sought with a large enough effect in the repeat runs; inconclusive = weak or mixed curves; inactive = no such curve, though single readings can be large; an effect the other way counts as inactive or inconclusive.
# Columns and labels:
# [1] = qHTS assay to identify small molecule antagonists of the glucocorticoid receptor (GR) signaling pathway - cell viability counter screen (AID 720693); note: nearly all actives have a fitted effect of over 55% in size
# [2] = qHTS assay for identifying genotoxic compounds that show differential cytotoxicity against isogenic chicken DT40 cell lines with known DNA damage response pathways - wild type cell line (AID 743012); note: nearly all actives have a fitted effect of over 60% in size; note: potency is the fitted concentration of half-maximal effect
# Method in brief: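 First, wild type DT40 cells were plated at 300 per well and equilibrated about 0.5 h at 37 C/5% CO2. Next, compounds in DMSO were added and exposure lasted 40 h. Finally, CellTiter-Glo was added for 30 min at room temperature and luminescence recorded.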
# [3] = qHTS assay for identifying genotoxic compounds that show differential cytotoxicity against isogenic chicken DT40 cell lines with known DNA damage response pathways - Rev3 mutant cell line (AID 743014); note: nearly all actives have a fitted effect of over 55% in size; note: potency is the fitted concentration of half-maximal effect
# [4] = qHTS assay for identifying genotoxic compounds that show differential cytotoxicity against isogenic chicken DT40 cell lines with known DNA damage response pathways - Rad54/Ku70 mutant cell line (AID 743015); note: nearly all actives have a fitted effect of over 60% in size; note: potency is the fitted concentration of half-maximal effect
# [5] = qHTS assay to identify small molecule antagonists of the androgen receptor (AR) signaling pathway - cell viability counter screen (AID 743033; note: nearly all actives have a fitted effect of over 45% in size)
# [6] = qHTS assay to identify small molecule antagonists of the androgen receptor (AR) signaling pathway using the MDA cell line - cell viability counter screen (AID 743041; note: nearly all actives have a fitted effect of over 45% in size; note: potency is the fitted concentration of half-maximal effect)
# Method in brief: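 MDA-kb2 AR-luc human breast carcinoma cells (MMTV-luciferase, AR/GR responsive) were treated with compounds plus R1881 agonist for 16 h at 37 °C. Viability was read as CellTiter-Fluor fluorescence in the same wells as the reporter assay.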
# [7] = molecular target: Androgen receptor (Homo sapiens) (UniProt P10275); experiment: qHTS assay to identify small molecule antagonists of the androgen receptor (AR) signaling pathway (AID 743035; active = well fitted inhibition curve with a large enough effect in the signal ratio in the repeat runs, not every such curve was filed as active; the % refers to the signal ratio)
# Method in brief: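 Beta-lactamase FRET read (2 h RT incubation with LiveBLAzer B/G) following 16 h of compound plus R1881 treatment of AR-UAS-bla HEK293 cells, which had been pre-incubated 4 h at 37C.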
# [8] = molecular target: Androgen receptor (Homo sapiens) (UniProt P10275); experiment: qHTS assay to identify small molecule agonists of the androgen receptor (AR) signaling pathway using the MDA cell line (AID 743040; note: nearly all actives have a fitted effect of over 20% in size)
# Method in brief: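 MDA-kb2 breast carcinoma cells stably carrying an MMTV-driven luciferase reporter (AR- and GR-responsive) were seeded and held 5 h at 37C, 0% CO2, then exposed to compounds in DMSO for 16 h. Luminescence was read 30 min after ONE-Glo addition.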
# [9] = molecular target: Androgen receptor (Homo sapiens) (UniProt P10275); experiment: qHTS assay to identify small molecule antagonists of the androgen receptor (AR) signaling pathway using the MDA cell line (AID 743042; note: nearly all actives have a fitted effect of over 55% in size)
# Method in brief: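 MDA-kb2 cells (human breast carcinoma, stably carrying an MMTV-luciferase reporter responsive to AR and GR) were plated at 3,000 cells/well and preincubated 5 hr at 37C, then given compound plus R1881 agonist for 16 h. ONE-Glo luminescence was read.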
# Sequence of Androgen receptor (Homo sapiens) (P10275 whole entry, looked up): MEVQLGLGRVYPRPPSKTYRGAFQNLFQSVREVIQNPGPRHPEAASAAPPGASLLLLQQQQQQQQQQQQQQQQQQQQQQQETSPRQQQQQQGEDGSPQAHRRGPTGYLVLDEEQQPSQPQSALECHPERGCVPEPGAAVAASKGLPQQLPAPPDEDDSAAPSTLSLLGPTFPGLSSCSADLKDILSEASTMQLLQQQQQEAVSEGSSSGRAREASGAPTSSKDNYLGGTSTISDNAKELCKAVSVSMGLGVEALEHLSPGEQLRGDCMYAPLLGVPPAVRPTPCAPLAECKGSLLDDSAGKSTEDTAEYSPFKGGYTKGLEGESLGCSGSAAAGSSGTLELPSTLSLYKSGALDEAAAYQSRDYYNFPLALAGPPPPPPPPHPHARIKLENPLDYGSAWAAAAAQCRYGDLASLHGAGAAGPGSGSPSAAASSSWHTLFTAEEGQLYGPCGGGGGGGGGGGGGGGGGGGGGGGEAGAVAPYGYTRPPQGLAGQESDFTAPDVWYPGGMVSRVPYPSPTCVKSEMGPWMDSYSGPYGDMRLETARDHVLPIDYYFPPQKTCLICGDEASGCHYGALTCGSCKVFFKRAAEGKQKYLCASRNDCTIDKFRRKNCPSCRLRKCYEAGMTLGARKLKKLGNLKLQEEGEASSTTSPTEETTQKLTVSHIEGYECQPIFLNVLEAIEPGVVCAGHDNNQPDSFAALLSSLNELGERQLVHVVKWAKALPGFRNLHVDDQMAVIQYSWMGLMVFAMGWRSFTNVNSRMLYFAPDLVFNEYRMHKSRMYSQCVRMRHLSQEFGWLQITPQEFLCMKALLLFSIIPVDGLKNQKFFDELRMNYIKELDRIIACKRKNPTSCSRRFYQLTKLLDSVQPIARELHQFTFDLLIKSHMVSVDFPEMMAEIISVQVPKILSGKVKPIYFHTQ
SMILES,Potency [1],Potency [2],Potency [3],Potency [4],Potency [5],Potency [6],Potency [7],Potency [8],Potency [9]
C=C(C)C(=O)OCCOC(=O)CC(C)=O,inactive,inactive,inactive,inactive,inactive,inactive,,,
OCC1CC=CCC1 (stereo not drawn),inactive,inactive,inactive,inactive,,inactive,inactive,inactive,inactive
CC(C)(C)C(=O)C(Oc1ccc(Cl)cc1)n1ccnc1 (stereo not drawn),inactive,13.3 µM (active),26.6 µM (active),21.1 µM (active),,inactive,,,
CCCC1C(CC)=CC(CC)=CN1c1ccccc1 (stereo not drawn),inactive,2.73 µM (active),2.17 µM (active),1.93 µM (active),,54.5 µM (active),,,
COC(=O)CC(=O)C(C)(C)C,inactive,inactive,61.1 µM (active),,inactive,,,,
COC(OC)(C(=O)c1ccccc1)c1ccccc1,inactive,54.4 µM (active),15.3 µM (active),48.5 µM (active),,inactive,,,
O=C(CCCN1CCC(O)(c2ccc(Br)cc2)CC1)c1ccc(F)cc1,inactive,5.07 µM (active),2.85 µM (active),4.52 µM (active),,inactive,,,
CCOc1cc(N)c(Cl)cc1C(=O)NCC1CN(Cc2ccc(F)cc2)CCO1 (stereo not drawn),inactive,18.8 µM (active),11.9 µM (active),21.1 µM (active),,inactive,,,
O=C(Nc1ccc([N+](=O)[O-])cc1)Nc1ccc([N+](=O)[O-])cc1,inactive,10.6 µM (active),10.6 µM (active),11.9 µM (active),,inactive,,,
